# Counter-ions that a name gives are not always drawn. ± gives the standard deviation of the averaged measurements.
# Tested on: E. coli TESEC Mtb Alr
# Experiment: growth (OD600 after 10 h); higher = more growth (less inhibition)
# Settings: compound 0.1 mM
# Procedure: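 TESEC Mtb Alr E. coli, or the Alr+ wild-type control, in 384-well plates with Prestwick library compounds at 0.1 mM and 1% DMSO, across arabinose induction levels of 1E3 to 1E7 nM. Growth is read as OD600 after 10 h at 37 °C in triplicate biological replicates.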
# [1] = arabinose 1000 nM, raw OD600 reference: median of DMSO wells 0.294, cell-free background 0.041
# [2] = arabinose 10000 nM, raw OD600 reference: median of DMSO wells 0.264, cell-free background 0.041
# [3] = arabinose 100000 nM, raw OD600 reference: median of DMSO wells 0.201, cell-free background 0.041
# [4] = arabinose 1000000 nM, raw OD600 reference: median of DMSO wells 0.193, cell-free background 0.041
# [5] = arabinose 10000000 nM, raw OD600 reference: median of DMSO wells 0.146, cell-free background 0.041
compound,measurement,setting,value
CCOc1cc(CC(=O)N[C@@H](CC(C)C)c2ccccc2N2CCCCC2)ccc1C(=O)O [Repaglinide],growth,[1],0.199 ± 0.0075
same,growth,[2],0.26 ± 0.024
same,growth,[3],0.175 ± 0.0084
same,growth,[4],0.174 ± 0.0073
same,growth,[5],0.155 ± 0.01
Oc1c(Cl)cc(Cl)c2cccnc12 [Chloroxine],growth,[1],0.0429 ± 0.00083
same,growth,[2],0.0409 ± 0.00069
same,growth,[3],0.0435 ± 0.00076
same,growth,[4],0.0415 ± 0.00061
same,growth,[5],0.0495 ± 0.00057
CCCCC(CC)CNC(=N)NC(=N)NCCCCCCNC(=N)NC(=N)NCC(CC)CCCC (stereo not given) [Alexidine dihydrochloride],growth,[1],0.0821 ± 0.0028
same,growth,[2],0.0849 ± 0.0013
same,growth,[3],0.0842 ± 0.0022
same,growth,[4],0.0553 ± 0.0016
same,growth,[5],0.0814 ± 0.004
CC(C)NC[C@@H](O)COc1cccc2ccccc12 [(R)-Propranolol hydrochloride],growth,[1],0.262 ± 0.0043
same,growth,[2],0.291 ± 0.0066
same,growth,[3],0.186 ± 0.015
same,growth,[4],0.216 ± 0.028
same,growth,[5],0.142 ± 0.0024
O=C(O)c1cc(/N=N/c2ccc(S(=O)(=O)Nc3ccccn3)cc2)ccc1O [Sulfasalazine],growth,[1],0.308 ± 0.0065
same,growth,[2],0.254 ± 0.0054
same,growth,[3],0.193 ± 0.018
same,growth,[4],0.169 ± 0.011
same,growth,[5],0.131 ± 0.0032
OC(CCN1CCCC1)(c1ccccc1)C1CCCCC1 (stereo not given) [Procyclidine hydrochloride],growth,[1],0.297 ± 0.018
same,growth,[2],0.266 ± 0.0065
same,growth,[3],0.194 ± 0.011
same,growth,[4],0.163 ± 0.0092
same,growth,[5],0.148 ± 0.0059
CCCCNC(=O)NS(=O)(=O)c1ccc(C)cc1 [Tolbutamide],growth,[1],0.295 ± 0.005
same,growth,[2],0.243 ± 0.0065
same,growth,[3],0.191 ± 0.018
same,growth,[4],0.16 ± 0.006
same,growth,[5],0.136 ± 0.0022
O=C(O)c1cc(=O)c2c(OCC(O)COc3cccc4oc(C(=O)O)cc(=O)c34)cccc2o1 [Cromolyn disodium salt],growth,[1],0.311 ± 0.019
same,growth,[2],0.275 ± 0.0036
same,growth,[3],0.21 ± 0.014
same,growth,[4],0.201 ± 0.011
same,growth,[5],0.14 ± 0.0057
